Holding throughout (test): modulators of BK channel variants, profiling panel, selectivity assay, cell-based, U2OS BacMam, thallium flux, beta subunits (AID 1259406);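 further: initial slope of Thallos dye fluorescence rise after thallium is added; log ratio against the mean of 0.3% DMSO vehicle wells on the same plate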
One assay concerns F380Y/beta2Delta. The note with it: at 30 µM.
The next assay concerns F380Y/beta4. Particulars: at 30 µM.
Assay [1] addresses Calcium-activated potassium channel subunit alpha-1 (Homo sapiens) + Leucine-rich repeat-containing protein 26 (Homo sapiens) (UniProt Q12791+Q2I0M4). The note with it: F380Y/Slo1WT/gamma1, at 30 µM.
The test system of the next assay is R275C. Particulars: at 30 µM.
The next assay concerns R275C/beta1. The note with it: at 30 µM.
The subject of another assay is R275C/beta2Delta. The note with it: at 30 µM.
A further assay deals with R275C/beta4. The note with it: at 30 µM.
Another assay has as its system R275C/Slo1WT/beta2. The note with it: at 30 µM.

Each structure is given as a SMILES string. “And” between values parts separate entries of the source, which are not always exact repeats. Identical values can stand only once. Values without a mark were called inactive. The source made the active and inactive calls.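 How the source made its calls: active means thallium flux through the channel raised or lowered by more than 3 SD from vehicle-only wells, actives on both sides; inactive means the rest.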

Sequence of Calcium-activated potassium channel subunit alpha-1 (Homo sapiens) + Leucine-rich repeat-containing protein 26 (Homo sapiens) (Q2I0M4 whole entry, looked up, one chain of several): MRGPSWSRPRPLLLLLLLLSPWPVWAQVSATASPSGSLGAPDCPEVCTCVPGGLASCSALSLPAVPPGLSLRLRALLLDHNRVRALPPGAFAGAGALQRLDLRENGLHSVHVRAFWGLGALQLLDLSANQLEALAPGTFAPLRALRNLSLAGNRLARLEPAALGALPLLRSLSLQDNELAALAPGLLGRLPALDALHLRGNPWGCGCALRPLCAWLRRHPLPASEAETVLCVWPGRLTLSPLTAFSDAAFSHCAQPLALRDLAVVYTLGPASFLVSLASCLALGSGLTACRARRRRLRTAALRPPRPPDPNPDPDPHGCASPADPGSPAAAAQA

Consider `CC(=O)Nc1ccc(CC(=O)O)cc1`, for which the log fold change Tl+ flux was -0.0235 in the assay on F380Y/beta2Delta; -0.0309 in the assay on F380Y/beta4; -0.0302 in assay [1]; -0.0367 in the assay with R275C; -0.0357 with R275C/beta1; -0.0277 in the assay on R275C/beta2Delta. Also, the log fold change Tl+ flux in the assay with R275C/beta4 is -0.0244; in the assay with R275C/Slo1WT/beta2 it was -0.00738.
Turning to `CN1CCN(C2=Nc3cc(F)ccc3Cc3ccccc32)CC1`, the log fold change Tl+ flux was 0.0383 with F380Y/beta2Delta; 0.075 in the assay with F380Y/beta4; -0.0172 in assay [1]; -0.0264 in the assay with R275C; 0.0276 in the assay on R275C/beta1; 0.0198 in the assay with R275C/beta2Delta. Further, the log fold change Tl+ flux with R275C/beta4 was 0.0369; in the assay on R275C/Slo1WT/beta2 it was 0.0225.
Take `OCc1cccnc1`: the log fold change Tl+ flux is 0.033 in the assay with F380Y/beta2Delta; 0.017 in the assay on F380Y/beta4; -0.0204 in assay [1]; -0.0301 in the assay on R275C; -0.00726 in the assay on R275C/beta1; -0.015 in the assay with R275C/beta2Delta. Moreover, the log fold change Tl+ flux was -0.00528 in the assay on R275C/beta4 and 0.0162 with R275C/Slo1WT/beta2.
Take `O=C1[C@H]2CCCC[C@H]2C(=O)N1CCCCN1CCN(c2nsc3ccccc23)CC1`: the log fold change Tl+ flux in the assay on F380Y/beta2Delta is 0.0368; with F380Y/beta4, 0.0464; in assay [1], -0.0162; in the assay on R275C, -0.0177; with R275C/beta1 it was 0.107 (active); with R275C/beta2Delta it was 0.0344. For the same molecule, the log fold change Tl+ flux with R275C/beta4 is 0.0306; in the assay on R275C/Slo1WT/beta2 it was -0.00391.
Take `CC(C)c1nc(CN(C)C(=O)N[C@H](C(=O)N[C@@H](Cc2ccccc2)C[C@H](O)[C@H](Cc2ccccc2)NC(=O)OCc2cncs2)C(C)C)cs1`: the log fold change Tl+ flux with F380Y/beta2Delta was -0.548 (active); with F380Y/beta4, -0.505 (active); in assay [1] it was -0.199 (active); in the assay on R275C, -0.232 (active); in the assay on R275C/beta1, 0.0641; with R275C/beta2Delta, -0.208 (active). Moreover, the log fold change Tl+ flux with R275C/beta4 was -0.0726; in the assay on R275C/Slo1WT/beta2, 0.0476.
In the case of `Cc1cn([C@H]2C=C[C@@H](CO)O2)c(=O)[nH]c1=O`, the log fold change Tl+ flux was 0.00122 and 0.00603 with F380Y/beta2Delta; -0.027 and 0.00706 with F380Y/beta4; 0.0426 and -0.00611 in assay [1]; -0.1 and -0.00698 in the assay on R275C; -0.02 and 0.0272 with R275C/beta1; -0.0201 and 0.00371 in the assay with R275C/beta2Delta. Besides, the log fold change Tl+ flux with R275C/beta4 is 0.0202 and -0.00131; in the assay on R275C/Slo1WT/beta2, 0.0395 and 0.0392.
Consider `Cc1c(O)cccc1C(=O)N[C@@H](CSc1ccccc1)[C@H](O)CN1C[C@H]2CCCC[C@H]2C[C@H]1C(=O)NC(C)(C)C`, for which the log fold change Tl+ flux in the assay with F380Y/beta2Delta was -0.0274; with F380Y/beta4 it was 0.0671; in assay [1], 0.0165; with R275C, -0.105; in the assay on R275C/beta1, 0.237 (active); with R275C/beta2Delta, -0.0795. For the same molecule, the results for the log fold change Tl+ flux in the assay on R275C/beta4 and in the assay with R275C/Slo1WT/beta2 were -0.0349 and -0.0218, respectively.
As for `O=C1CCc2ccc(OCCCCN3CCN(c4cccc(Cl)c4Cl)CC3)cc2N1`, the log fold change Tl+ flux in the assay with F380Y/beta2Delta is -0.00576; in the assay with F380Y/beta4, 0.0383; in assay [1], -0.0185; in the assay with R275C, -0.0555; with R275C/beta1 it was 0.056; in the assay with R275C/beta2Delta it was 0.0181. Moreover, the log fold change Tl+ flux with R275C/beta4 was 0.0353; with R275C/Slo1WT/beta2 it was 0.0373.
With `CCOc1cc(CC(=O)N[C@@H](CC(C)C)c2ccccc2N2CCCCC2)ccc1C(=O)O`, the log fold change Tl+ flux was 0.217 (active) in the assay with F380Y/beta2Delta; 0.297 (active) in the assay with F380Y/beta4; 0.0882 in assay [1]; -0.00436 with R275C; 0.495 (active) in the assay with R275C/beta1; 0.262 (active) with R275C/beta2Delta. In addition, the log fold change Tl+ flux with R275C/beta4 is 0.161 (active); in the assay on R275C/Slo1WT/beta2, 0.0386.
Consider `CN(CCCN1c2ccccc2CCc2ccccc21)CC(=O)c1ccc(Cl)cc1`, for which the log fold change Tl+ flux in the assay with F380Y/beta2Delta was -0.0465; in the assay with F380Y/beta4, 0.0103; in assay [1], 0.00396; in the assay on R275C it was -0.00393; in the assay on R275C/beta1, 0.055; in the assay on R275C/beta2Delta, 0.0142. Besides, the results for the log fold change Tl+ flux in the assay with R275C/beta4 and in the assay with R275C/Slo1WT/beta2 were 0.0763 and -0.0536, respectively.
`NS(=O)(=O)Cc1noc2ccccc12`: the log fold change Tl+ flux in the assay with F380Y/beta2Delta is -0.0343; in the assay on F380Y/beta4 it was -0.0562; in assay [1] it was 0.00637; with R275C, -0.021; with R275C/beta1, 0.0189; in the assay with R275C/beta2Delta, -0.0477. Besides, the log fold change Tl+ flux in the assay on R275C/beta4 is 0.00838; in the assay on R275C/Slo1WT/beta2, -0.0027.
Regarding `CC(C)NCC(O)COc1ccc(CCOCC2CC2)cc1` (stereo not given), the log fold change Tl+ flux is 0.0281 with F380Y/beta2Delta; 0.0205 in the assay on F380Y/beta4; -0.00804 in assay [1]; 0.0179 in the assay on R275C; 0.00923 in the assay on R275C/beta1; -0.0652 with R275C/beta2Delta. Besides, the figures for the log fold change Tl+ flux in the assay on R275C/beta4 and with R275C/Slo1WT/beta2 were -0.0167 and -0.00955, respectively.
Take `CCCN[C@H]1CCc2nc(N)sc2C1`: the log fold change Tl+ flux with F380Y/beta2Delta is 0.0149 and -0.064; in the assay on F380Y/beta4, 0.049; in assay [1], -0.0398 and 0.00679; in the assay on R275C, -0.0132 and -0.0398; in the assay with R275C/beta1 it was -0.0125 and -0.021; in the assay with R275C/beta2Delta, -0.0052 and -0.0245. For the same molecule, the log fold change Tl+ flux in the assay with R275C/beta4 is 0.000139; in the assay on R275C/Slo1WT/beta2, 0.0182.
`CC(=O)O[C@H]1C[C@@H]2CC[C@@H]3[C@H](CC[C@@]4(C)[C@H]3C[C@H]([N+]3(C)CCCCC3)[C@@H]4OC(C)=O)[C@@]2(C)C[C@@H]1N1CCCCC1`: the log fold change Tl+ flux is 0.00769 with F380Y/beta2Delta; 0.00267 in the assay with F380Y/beta4; -0.00222 in assay [1]; -0.114 (active) with R275C; 0.00114 in the assay with R275C/beta1; -0.0355 in the assay with R275C/beta2Delta. Besides, the log fold change Tl+ flux was 0.018 with R275C/beta4 and 0.0408 with R275C/Slo1WT/beta2.
As to `C[C@H]1COc2c(C3(N)CC3)c(F)cc3c(=O)c(C(=O)O)cn1c23`, the log fold change Tl+ flux is -0.0452 in the assay with F380Y/beta2Delta; -0.037 with F380Y/beta4; 0.00396 in assay [1]; -0.0195 with R275C; -0.0326 with R275C/beta1; -0.0136 in the assay with R275C/beta2Delta. The log fold change Tl+ flux in the assay with R275C/beta4 was -0.0013; in the assay with R275C/Slo1WT/beta2, -0.0265.

For the origin of these results see PubChem BioAssay.
